Test results reported in PubChem BioAssay (NCI).
The panel holds about 83,000 compounds, 20% with a hit somewhere; the sample as a whole holds those more often.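 Cell lines were cultured in 96-well plates, exposed to a single compound concentration, and assessed for percent growth 48 hours later.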 A number with no mark means an inactive call. Active and inactive are the calls of the source. Rule for the calls: active = growth percent below 10; inactive = the rest.

Key:
Assay in all cases: NCI-60 one-dose screen, 48 h (100 = growth as untreated, 0 = no growth, -100 = all killed)
Settings in all cases: 10 µM unless noted
NCI-H23 lung = tested on: NCI-H23 lung
NCI-H322M lung = tested on: NCI-H322M lung
HOP-62 NSCLC = tested on: HOP-62 NSCLC
NCI-H460 lung = tested on: NCI-H460 lung
HOP-92 NSCLC = tested on: HOP-92 NSCLC
NCI-H522 lung = tested on: NCI-H522 lung
A549/ATCC NSCLC = tested on: A549/ATCC NSCLC
786-0 renal = tested on: 786-0 renal
COLO 205 colon = tested on: COLO 205 colon
DU-145 prostate = tested on: DU-145 prostate

SMILES	growth (NCI-H23 lung)	growth (NCI-H322M lung)	growth (HOP-62 NSCLC)	growth (NCI-H460 lung)	growth (HOP-92 NSCLC)	growth (NCI-H522 lung)	growth (A549/ATCC NSCLC)	growth (786-0 renal)	growth (COLO 205 colon)	growth (DU-145 prostate)
COc1ccc(-c2nsc3c2NC(=O)CC3c2ccc3c(c2)OCCO3)cc1 (stereo not given)	29%	74.8%	34.8%	6.65% (active)	66.1%	-15.2% (active)	28.9%	28.3%	-70.4% (active)	5.37% (active)
COc1ccc(C(=O)Nc2ccc3nc(N4CCCCC4)cc(C)c3c2)cc1OC	96.8%	117%	115%	51.9%	40.8%	98.3%	85.2%	85.4%	95.9%	83.9%
COc1ccc2sc(N(Cc3cccnc3)C(=O)c3ccc(C#N)cc3)nc2c1	96.3%	101%	94.4%	101%	60.7%	124%	81.9%	69.8%	84%	93.5%
O=C(Nc1ccc(N2CCNCC2)cc1)c1[nH]ncc1Nc1ncnc2sc3c(c12)CCC3	-68.6% (active)	-33.2% (active)	-76.2% (active)	-81.8% (active)	-56.7% (active)	-50.3% (active)	-71.4% (active)	-81.4% (active)	-77.2% (active)	-92.4% (active)
COc1ccc(C2=NN(/C=C3\SC(=O)NC3=Nc3ccc(F)cc3)C(c3ccc(F)cc3)C2)cc1 (stereo not given)	96.9%	93.7%	105%	101%	99.7%	91.2%	92%	92.7%	106%	102%
O=C1/C=C/[C@@H](O)[C@@H]2C[C@@H](O)C[C@H]2/C=C/CCCCO1	13%	33.2%	23.8%	7.12% (active)	-3.95% (active)	19.4%	23.1%	3.17% (active)	-49.7% (active)	19.3%
COc1cc(C=C2C(=O)N(C)C(=O)N(C)C2=O)cc(CN2CCCCC2)c1O	96.6%	102%	93.1%	108%	101%	94.3%	100%	95.5%	111%	104%
CCn1c(-c2nonc2Nc2ccc(OC)cc2)nc2ccccc21	107%	105%	115%	109%	134%	89%	93.5%	95.1%	124%	113%
N#Cc1c(N)nc2c(c1N)C(c1ccc(F)cc1)c1ccc(N)cc1O2 (stereo not given)	117%	150%	113%	110%	97.2%	86.4%	101%	92.3%	124%	110%
O=c1oc2ccc(Br)cc2c(=O)n1-c1ccc(I)cc1F	1.15% (active)	4.56% (active)	1.91% (active)	3.43% (active)	-16.6% (active)	-13.4% (active)	6.38% (active)	2.68% (active)	51.2%	13.6%
Cc1ccc2cccc(Oc3ccc(Nc4ncnc5onc(-c6ccccc6)c45)cc3)c2n1	87.9%	88.2%	90.4%	73.5%	26.3%	72.2%	80.6%	101%	59.1%	94.4%
COc1ccc(C2C3=C(COC3=O)N(CCO)c3cc4c(cc32)CCC4)cc1OC (stereo not given)	29.8%	35.3%	31.6%	-15.1% (active)	91.9%	-33.7% (active)	19.5%	26.7%	14.9%	-28.1% (active)
COc1ccc(-c2nsc3c2NC(=O)CC3c2ccsc2)cc1 (stereo not given)	39.6%	42.4%	33.5%	6.14% (active)	71.9%	11.6%	27.4%	29.8%	-77.3% (active)	-8.61% (active)
CCC1=C[C@@H]2CN(C1)Cc1c([nH]c3ccccc13)[C@@](C(=O)OC)(c1cc3c(cc1OC)N(C)[C@H]1[C@@](O)(C(=O)OC)[C@H](OC(C)=O)[C@]4(CC)[C@@H]5C[C@@H]5CN5CC[C@]31[C@@H]54)C2	5.89% (active)	49.3%	17.4%	0.48% (active)	21.2%	-14.5% (active)	13.9%	11.2%	-86% (active)	-17.9% (active)
OC(CNC1CCCCC1)Cn1c2ccc(I)cc2c2cc(I)ccc21 (stereo not given)	76.6%	75.8%	74.4%	70.1%	-0.53% (active)	67.5%	75%	77.7%	104%	101%
Nc1nc(N)c2c(n1)NC1(C=C(O)c3ccccc31)C1=C(N2)c2ccccc2C1=O (stereo not given)	104%	123%	104%	105%	87%	95.3%	110%	104%	118%	98.7%
FC(F)(F)c1cccc(Nc2nc(-c3ccccc3)nc3ncccc23)c1	89.9%	87.8%	84.5%	20.9%	-67.3% (active)	72.8%	82.3%	68%	-75% (active)	75.1%
CCN1C(=O)N(c2ccccc2)C2NN=c3s/c(=C4\C(=O)N(C(C)C)c5ccccc54)c(=O)n3C21 (stereo not given)	46.5%	54.4%	36.2%	5.98% (active)	95.7%	14.7%	21%	28.3%	2.82% (active)	9.07% (active)
CCOc1c(Br)cc(C2C(C(=O)OC)=CN(C)C=C2C(=O)OC)cc1OC	98%	76.3%	84.6%	48.3%	39.2%	75.9%	85.9%	58.3%	-88.1% (active)	91.4%
Cc1ccc(NC2=CC(=O)C(=O)c3ccccc32)c(C)c1	-25.5% (active)	57.7%	27.3%	-56.7% (active)	123%	47.6%	5.75% (active)	99.4%	85%	-60.8% (active)
CCN1C(=O)N(CC)C2C1NC(=S)N2/N=C/C=C/c1ccccc1OC (stereo not given)	24.3%	43.9%	44.4%	5.86% (active)	18.4%	4.46% (active)	22.5%	20.2%	-46.2% (active)	9.85% (active)
CCOC(=O)c1cc2c(n1Cc1cc(OC)c(OC)c(OC)c1)-c1oncc1CCC2	21.5%	50.7%	39.8%	5.74% (active)	129%	5.14% (active)	26.7%	39.5%	-39.9% (active)	13%
C=C(C)CCC(C)N1CCC(N2CCC(C(=O)NCCc3ccccc3)CC2)CC1 (stereo not given)	62.4%	81%	79%	40.4%	71%	43.2%	43.4%	70.2%	25.4%	62.2%
O=S(=O)(c1ccccc1)n1cc2c(c1-c1ccccc1)CCc1sc(Nc3ccccc3)nc1-2	92.8%	75.6%	112%	86.6%	86.6%	77.7%	75.2%	89.7%	103%	90.1%
COc1cc2nc(-c3cccc4cccnc34)nc(NC3CCN(Cc4ccccc4)CC3)c2cc1OC	-72.2% (active)	-71.3% (active)	-73.9% (active)	-73.6% (active)	-73.2% (active)	-52.1% (active)	-72.7% (active)	-71.4% (active)	-75.5% (active)	-93.6% (active)
CCN(CCO)CCNc1ccc(C)c2sc3cc(Cl)ccc3c(=O)c12	59.6%	47%	38.5%	-75.9% (active)	4.54% (active)	50.2%	24.6%	-60.1% (active)	-80.9% (active)	16.9%
COC(=O)[C@H](NC(=O)C1(C)CCC[C@]2(C)[C@H]3C[C@H]4C(C(C)C)=C[C@]3(CC[C@@H]12)[C@@H]1C(=O)CCC(=O)[C@@H]14)C(C)C (stereo not given in full)	103%	96.2%	99.8%	113%	96.8%	102%	94.4%	102%	110%	106%
